Data taken from PubChem BioAssay (NCI).
Compounds without any hit were thinned out: in the full panel of roughly 83,000, 20% have a hit.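 Cells were grown in 96-well plates and exposed to the test compound at a single concentration for 48 hours; results are reported as percent growth, with values below 10 considered active.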 Values without a mark were called inactive. Activity calls are given as the source filed them.

Key:
Assay in all cases: NCI-60 one-dose screen, 48 h (100 = growth as untreated, 0 = no growth, -100 = all killed)
[1] = system: NCI-H23 lung; settings: 10 µM unless noted
[2] = system: NCI-H460 lung; settings: 10 µM unless noted
[3] = system: 786-0 renal; settings: 10 µM unless noted
[4] = system: DU-145 prostate; settings: 10 µM unless noted
[5] = system: MDA-MB-231 breast; settings: 10 µM unless noted
[6] = system: SF-268 CNS; settings: 10 µM unless noted
[7] = system: SF-539 CNS; settings: 10 µM unless noted
[8] = system: UACC-257 melanoma; settings: 10 µM unless noted
[9] = system: HCT-15 colon; settings: 10 µM
[10] = system: PC-3 prostate; settings: 10 µM unless noted
[11] = system: SK-MEL-5 melanoma; settings: 10 µM unless noted
[12] = system: LOX IMVI melanoma; settings: 10 µM unless noted
[13] = system: SK-MEL-28 melanoma; settings: 10 µM unless noted
[14] = system: SN12C renal; settings: 10 µM unless noted
[15] = system: NCI/ADR-RES ovarian; settings: 10 µM unless noted
[16] = system: SW-620 colon; settings: 10 µM unless noted
[17] = system: MCF7 breast; settings: 10 µM unless noted
[18] = system: HCT-116 colon; settings: 10 µM unless noted
[19] = system: HCC-2998 colon; settings: 10 µM unless noted
[20] = system: KM12 colon; settings: 10 µM unless noted

| Compound | growth [1] | growth [2] | growth [3] | growth [4] | growth [5] | growth [6] | growth [7] | growth [8] | growth [9] | growth [10] | growth [11] | growth [12] | growth [13] | growth [14] [%] | growth [15] | growth [16] | growth [17] | growth [18] | growth [19] | growth [20] |
| --- | --- | --- | --- | --- | --- | --- | --- | --- | --- | --- | --- | --- | --- | --- | --- | --- | --- | --- | --- | --- |
| CC(=O)O[C@@H]1C2=C(C)C3(CC3)[C@@](C)(O)C(=O)C2=C[C@@]1(C)CO | -33.2% (active) | 2.34% (active) | 0.386% (active) | 5.53% (active) | -2.64% (active) | 6.35% (active) | -33.1% (active) | -34.7% (active) | 0.741% (active) | 6.46% (active) | -86.1% (active) | -25.2% (active) | -28.8% (active) | 12.4 | -5.59% (active) | 4.27% (active) | 1.42% (active) | 6.86% (active) | -68.7% (active) | 0.46% (active) |
| O=C1C=CC(=O)C2C1C1(Cl)C(Cl)=C(Cl)C2(Cl)C1(Cl)Cl (stereo not drawn) | – | 57.5% | 73.9% | 70.1% | 44.8% | 47.6% | 62.5% | 57.5% | 54.3% | 44.3% | 47.5% | 50.5% | 67.7% | 67.3 | 47.3% | 64.7% | 47% | 36.3% | – | 38.9% |
| Cc1cccc(N=C2c3cc([N+](=O)[O-])ccc3-c3c2cc([N+](=O)[O-])cc3[N+](=O)[O-])c1 | 56.5% | 33.5% | 60% | 88% | 60.2% | 58.7% | 97.7% | 90.8% | 34.2% | 16.8% | 71% | 39.3% | 97.2% | 26.4 | 56.5% | -54.9% (active) | 21.3% | -0.611% (active) | – | 52.4% |
| CC12CC[C@H](O)C=C1/C(=N/O)CC1C2CCC2(C)C1CC[C@@H]2O (stereo partly drawn) | 103% | – | 80.1% | – | 108% | – | 100% | 111% | 97.9% | – | 103% | 94.3% | 103% | 104 | 101% | – | 85.6% | 93.3% | 99.3% | – |
| O=C(O)C1(Br)CC12c1ccccc1-c1ccccc12 (stereo not drawn) | 97.1% | 111% | 101% | 111% | 115% | 100% | 103% | 94.8% | 101% | 100% | 98.4% | 96.1% | 114% | 107 | 104% | 111% | 93.4% | 100% | 106% | 99.7% |
| CO[C@@H]([CH2][Hg][S]C#N)[C@@H]([CH2][Hg][S]C#N)OC | – | 127% | 120% | 99.2% | 96.1% | 100% | 125% | 86.8% | – | 78.8% | 107% | – | 104% | 98.2 | 93.7% | 22.3% | 31% | -100% (active) | 90.3% | 107% |
| COc1ccc(CN2CCN(Cc3ccccc3)CC2)c(O)c1 | 94.8% | 97% | 95% | 97.4% | 104% | 100% | 117% | 105% | 99.2% | 86.2% | 87.9% | 92.1% | 115% | 91.2 | 83.4% | 98.5% | 99.7% | 83.4% | 89.4% | 100% |
| CCOc1c(Cl)cc(CNC(C)C(O)c2ccccc2)cc1OC (stereo not drawn) | 80.4% | 75.1% | 89.1% | 57% | 59.9% | 66.8% | 82.8% | 51.4% | 47.1% | 57.2% | 82.7% | 57.1% | 41.5% | 79.8 | 50.9% | 43.4% | 42.9% | 59.2% | 81.3% | 55.3% |
| COc1c(O)c2c3c(c1OC)-c1ccccc1CC3N(C)CC2 (stereo not drawn) | 102% | 110% | 100% | 116% | 96.3% | 101% | 107% | 103% | 105% | 100% | 108% | 99.3% | 117% | 99.9 | 99.7% | 117% | 100% | 95.7% | 111% | 100% |
